# From PubChem BioAssay
# H9c2 protect – myocardial damage modulation in H9c2 cells. H9c2 cardiomyocytes, H2O2 injury protection, ATPLite, 2 h. protection from H2O2 cell death, % at 20 µM. 0.63% of 360,000 active. AID 588492;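 active means compounds giving at least 50% protection of heart cells from peroxide-induced death in the single-dose screen, raw or plate-pattern-corrected value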;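 further: 0% = DMSO wells with peroxide and 100% = DMSO wells without peroxide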
# NTR1 ag – NTR1 (human) agonism; activation, % at 20 µM; AID 493036; 0.17% of 330,000 active; NTR1-U2OS beta-arrestin-GFP spot imaging, agonist mode;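 active means activation at or above 40% of the spot to cytoplasm intensity ratio, with at least 20 cells analyzed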;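 further: 0% = DMSO without peptide and 100% = 100 nM NTR1 peptide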
# Target sequence (P30989 whole entry, looked up): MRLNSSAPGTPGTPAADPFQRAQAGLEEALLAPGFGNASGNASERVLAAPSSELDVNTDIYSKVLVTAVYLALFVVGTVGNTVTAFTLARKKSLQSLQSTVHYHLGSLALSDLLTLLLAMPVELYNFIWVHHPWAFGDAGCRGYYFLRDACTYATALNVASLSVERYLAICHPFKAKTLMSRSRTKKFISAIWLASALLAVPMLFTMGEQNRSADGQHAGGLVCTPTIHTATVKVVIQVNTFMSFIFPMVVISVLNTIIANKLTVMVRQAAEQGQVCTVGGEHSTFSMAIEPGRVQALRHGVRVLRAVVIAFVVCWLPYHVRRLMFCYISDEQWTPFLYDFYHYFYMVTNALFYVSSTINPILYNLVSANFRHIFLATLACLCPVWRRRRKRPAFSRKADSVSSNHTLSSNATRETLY
# NR3A LBD binder – modulates the human NR3A ligand-binding domain; 2.5% of 340,000 active; NR3A LBD differential scanning fluorimetry, Tm shift; 0% = protein alone, 100% = glycine-bound protein; AID 1259313; Tm shift relative to glycine control, % at 25 µM;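 active means melting temperature shift of at least 10% of the positive control shift, at one fixed dose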
# SUMO Mot1 rescue – blocks SUMOylation pathway, rescuing yeast Mot1-301 growth; S. cerevisiae Mot1-301 growth rescue, ATP luminescence, 38.5C; percent above DMSO median, 100 means doubled; growth rescue, % at 18.8 µM; 1% of 320,000 active; AID 2716;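 active means every valid replicate shows activation above 250% relative to neutral control wells; inactive means the rest, any valid replicate at or below 250%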;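 further: OY570 slx delta 5 strain wells were the positive control but not used for scaling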
# AHR activator – activates the human aryl hydrocarbon receptor | P35869 | activation, % at 5 µM | 2.5% of 320,000 active | AHR-responsive luciferase reporter cells, luminescence; in the data active means activation above about 47%;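 further: 0% = vehicle wells and 100% = reference agonist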
# AI-2 QS modul – modulators of Vibrio harveyi AI-2 quorum sensing system; Vibrio harveyi JMH597 AI-2 luminescence/OD600 ratio, 9 h; hits give low values; strain lacks LuxN and CqsS sensors; 0 = neutral-control median; activity change, % at 7.5 µM; 0.4% of 300,000 active; AID 2094; in the data active means activity change below about -75%, passing the limit was not always enough;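 further: luminescence divided by OD600 gain over 9 h not by final OD600 alone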
# An asterisk follows results filed as active; . = no result given. Rows were chosen to be rich in hits. Some 6.2% of all compounds tested hit in one or more screens of this group.
SMILES,H9c2 protect,NTR1 ag,NR3A LBD binder,SUMO Mot1 rescue,AHR activator,AI-2 QS modul
Cc1ccccc1Cn1ccc(NC(=O)c2cnn3c(C(F)(F)F)cc(-c4ccco4)nc23)n1,60.4*,10.0,-4.5,15.4,47.9*,17.8
Cc1ccc(S(=O)(=O)N2C[C@@H](C)[C@]3(C2)[C@H](O)[C@H](OC(=O)NC2CCCC2)C[C@H]2C(=O)N(c4ccccc4)C(=O)[C@H]23)cc1,-1.3,.,.,.,.,.
Cc1ccc(C(=O)COc2nc(C)cc(C)c2C#N)cc1,-2.1,-1.4,-1.2,-1.1,45.9,3.6
Cc1cc2c(N=O)c(NO)ccc2[nH]1,57.1*,3.1,-2.4,-6.8,16.0,63.1
O=C(/C=C/c1ccc(S(=O)(=O)N2CCOCC2)cc1)NC(CO)C(O)c1ccc([N+](=O)[O-])cc1 (stereo unspecified),1.2,-0.3,0.7,5.1,1.2,.
O=C(COc1cccc(F)c1)Nc1nc(-c2cccnc2)cs1,10.5,-0.7,-5.0,7.4,53.7*,.
CCOC(=O)c1ccc(-c2ccc3c(c2)CCC3)nc1C,-8.7,2.7,0.5,58.7,0.9,27.4
O=[N+]([O-])c1cc(-c2ccn[nH]2)ccc1Cl,-5.1,0.4,15.2*,20.3,-2.5,20.7
CCCc1cc(=O)[nH]c(SCC(=O)Nc2cc(S(=O)(=O)N(CC)c3ccccc3)ccc2Cl)n1,-0.8,-0.6,-5.7,3.1,0.7,.
Cc1ccsc1C(=O)NC1CCCN(Cc2ccc(Cl)cc2)C1 (stereo unspecified),-4.2,3.1,2.2,-1.4,.,18.1
CCN(CC)C(=O)C1=C(C)N(CCCN2CCCC2=O)C(=O)C(CC(=O)NCCCCc2ccccc2)C1 (stereo unspecified),0.3,.,.,.,.,.
COc1cc(/C=N/NC(=O)c2cccc([N+](=O)[O-])c2)ccc1OCc1ccc(C)cc1,-11.0,-1.1,16.7*,-5.3,3.8,11.8
Cc1cccc(C)c1NC(=O)Cn1nc(C)n2cccc2c1=O,7.5,0.5,1.7,-2.3,2.2,-7.6
COc1cc(NC(=O)c2ccccc2)c(OC)cc1NC(=O)CN1C(=O)NC2(CCCCC2)C1=O,0.2,2.0,-3.2,-4.1,6.8,.
CN(CCCNC(=O)CCc1cn(C)c2ccccc12)C1CCCCC1,8.9,-0.7,0.1,1.7,6.3,-2.8
CCOC(=O)[C@@H]1[C@H]2COc3ccc(Br)cc3[C@@H]2N2C(=O)N(c3ccc(C(F)(F)F)cc3)C(=O)[C@]12C,-7.8,0.2,1.6,-2.1,0.3,33.9
c1ccc(-c2cn3c(n2)SCC3)cc1,1.1,-0.3,-0.2,-9.3,-1.0,4.5
COc1ccc(NC(=O)N(C)C[C@H]2Oc3c(NC(=O)Nc4ccc(C(F)(F)F)cc4)cccc3C(=O)N([C@H](C)CO)C[C@@H]2C)cc1,58.9*,10.2,15.8*,-6.5,1.4,.
Cc1ccc(N=Nc2c(N)[nH]n3c(=O)cc(C)nc23)cc1,13.3,.,1.2,-14.5,9.5,10.6
Cc1ccc(NC(=O)C2CCCN(c3cnccn3)C2)c(C)c1 (stereo unspecified),-2.1,0.0,1.7,23.6,47.1*,6.6
CCOC(=O)C1=C[C@@H](c2ccccc2)N(S(=O)(=O)c2ccc(C)cc2)[C@H]1c1ccccc1Cl,-1.0,.,.,.,.,.
COc1ccc(-c2cn(Cc3ccc(C(=O)NCc4ccc(C)cc4)cc3)c(C(C)N)n2)cc1 (stereo unspecified),3.5,3.1,-5.6,-3.6,4.8,5.2
O=C(Nc1ccc2oc(=O)ccc2c1)c1ccc2ccccc2c1,0.5,1.0,34.2*,-3.6,-11.0,6.0
Nc1nc(Cl)cc(N2CCC(c3cc(-c4ccc(Cl)cc4Cl)n[nH]3)CC2)n1,-17.3,16.5,13.0*,19.8,-1.0,49.9
Cc1onc(-c2ccccc2Cl)c1C(=O)OCC(=O)Nc1ccc2c(c1)OCO2,-0.3,-1.9,-6.5,-17.9,55.8*,7.0
SMILES,H9c2 protect,NTR1 ag,NR3A LBD binder,SUMO Mot1 rescue,AHR activator,AI-2 QS modul
CC(C)NC(=O)Nc1ccc2c(c1)C(=O)N([C@H](C)CO)C[C@H](C)[C@@H](CN(C)S(C)(=O)=O)O2,-0.2,-0.7,1.4,15.6,2.2,.
O=C(CCCOc1ccc(Br)cc1)Nc1ccc(S(=O)(=O)N2CCOCC2)cc1,-13.3,2.7,.,-2.7,-0.1,0.9
COc1ccc(C2=NN(C(C#N)c3ccc(OC)cc3)C(c3ccccc3)C2)cc1 (stereo unspecified),-2.8,.,-13.7,4.2,54.1*,36.8
O=c1c2cc(Br)ccc2nc(-c2ccccc2)n1O,8.8,0.1,0.4,21.4,47.6*,50.1
CC1CCCCN1S(=O)(=O)c1ccc(C(=O)Nc2ccccc2-c2nc3ccccc3[nH]2)cc1 (stereo unspecified),-8.3,12.7,30.2*,4.1,2.9,24.7
CC(C)CC(=O)NC(=S)Nc1ccc(NC(=O)c2ccco2)cc1,-6.1,2.3,19.1*,-5.1,-3.3,20.1
Cc1noc(C)c1NC(=O)Nc1ccc2c(c1)CC(=O)N([C@H](C)CO)C[C@@H](C)[C@H](CN(C)CC1CCCCC1)O2,1.7,-0.5,5.3,17.2,-1.0,.
CC(=O)c1cccc(Nc2nc(-c3cccc([N+](=O)[O-])c3)cs2)c1,-3.3,5.5,19.7*,4.0,46.0,2.3
Cc1ccc2nc(-c3ccccc3)cc(C(=O)NNC(=O)c3csc(N4CCOCC4)n3)c2c1,58.0*,6.5,-3.9,16.8,5.2,22.2
Oc1ccccc1CNc1cnc2ccccc2c1,-17.5,2.2,-23.3,-4.2,48.9*,11.6
CC(C)n1cc(/C=C2/NC(=O)NC2=O)c2ccccc21,14.3,1.7,-2.8,6.4,74.4*,-1.2
O=C(N/N=C/c1ccc(-c2cccc(C(F)(F)F)c2)o1)c1cccc(F)c1,9.0,7.1,10.7*,114.3,-3.7,16.8
COc1ccc(/C=N/n2cc(-c3ccc(OC)cc3)nc2N)cc1,13.9,0.3,-8.5,17.4,10.7,19.5
CCCCNc1nnc(SCC(=O)c2c[nH]c3ccccc23)s1,-4.4,0.5,8.3,44.8,57.4*,19.2
N#Cc1ccccc1NC(=O)CC1c2ccccc2Oc2ccccc21,17.8,-1.2,13.1*,-15.6,4.4,24.9
COc1cccc2[nH]c3ccccc3c(=O)c12,-5.5,2.8,0.2,-27.9,7.2,27.5
COC(=O)c1ccc(NC(=O)CN2C(=O)CC(C)S(=O)(=O)c3ccccc32)cc1 (stereo unspecified),8.4,0.4,2.3,-7.5,3.9,5.5
Cn1nnnc1SCC(=O)Nc1cc(S(=O)(=O)N2CCCCC2)ccc1Cl,5.3,0.6,3.3,-9.5,1.4,.
Cc1cc([N+](=O)[O-])nn1CC(=O)N/N=C/c1ccccc1F,1.1,0.3,6.2,-1.6,0.5,19.6
COc1ccccc1C(=O)NNC(=O)c1csc(N2CCOCC2)n1,0.8,1.9,0.7,1.1,35.5,24.7
Cc1cc(S(=O)(=O)NCc2ccccc2)ccc1OCC(=O)NCc1ccncc1,3.9,0.1,13.0*,-10.5,10.9,17.6
COc1cccc(C(c2nnnn2C2CCCC2)N2CCN(C/C=C/c3ccccc3)CC2)c1OC (stereo unspecified),-0.5,.,.,.,.,.
CCOc1ccc(Cl)cc1/C=N/O,-3.4,0.7,4.2,-27.8,6.4,8.5
